We go through 38 molecules from PubChem BioAssay AID588683 (Broad Institute, 2011).

Measured potencies and affinities stand elsewhere. Unmarked numbers belong to inactive results. The rule behind the calls is not given here.

This test deals with Kelch-like ECH-associated protein 1 (Homo sapiens) + Nuclear factor erythroid 2-related factor 2 (Homo sapiens) (UniProt Q14145+Q16236). As to the kind of experiment: disruptors of Keap1 binding to Nrf2 peptide – biochemical, fluorescence polarization, cherry-picked samples, dose response (AID 588683).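 Note: Kelch domain of Keap1 binding a fluorescein-labelled 9mer Nrf2 peptide; more negative means stronger inhibition of peptide binding.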 The settings on record: plate reader; series mostly up to 26 µM; activity change, negative = inhibition: at the top concentration.
Chain of Kelch-like ECH-associated protein 1 (Homo sapiens) + Nuclear factor erythroid 2-related factor 2 (Homo sapiens) (Q14145 whole entry, looked up, the tested form may be a part): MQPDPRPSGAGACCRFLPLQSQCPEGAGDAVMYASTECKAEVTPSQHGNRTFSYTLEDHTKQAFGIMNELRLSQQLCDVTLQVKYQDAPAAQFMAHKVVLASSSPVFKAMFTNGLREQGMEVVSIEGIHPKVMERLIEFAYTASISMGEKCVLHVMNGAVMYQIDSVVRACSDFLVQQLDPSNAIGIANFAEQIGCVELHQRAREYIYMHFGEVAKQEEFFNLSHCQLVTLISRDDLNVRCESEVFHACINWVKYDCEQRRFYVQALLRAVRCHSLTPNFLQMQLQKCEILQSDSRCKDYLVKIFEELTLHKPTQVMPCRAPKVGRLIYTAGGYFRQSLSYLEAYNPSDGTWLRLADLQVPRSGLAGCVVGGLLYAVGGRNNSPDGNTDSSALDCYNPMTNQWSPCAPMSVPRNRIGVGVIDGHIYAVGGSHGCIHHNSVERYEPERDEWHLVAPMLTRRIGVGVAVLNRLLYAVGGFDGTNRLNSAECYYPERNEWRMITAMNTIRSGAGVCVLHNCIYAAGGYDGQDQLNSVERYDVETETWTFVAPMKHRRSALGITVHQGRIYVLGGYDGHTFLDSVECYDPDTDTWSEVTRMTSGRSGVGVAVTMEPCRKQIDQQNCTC
Chain of Kelch-like ECH-associated protein 1 (Homo sapiens) + Nuclear factor erythroid 2-related factor 2 (Homo sapiens) (Q16236 whole entry, looked up, the tested form may be a part): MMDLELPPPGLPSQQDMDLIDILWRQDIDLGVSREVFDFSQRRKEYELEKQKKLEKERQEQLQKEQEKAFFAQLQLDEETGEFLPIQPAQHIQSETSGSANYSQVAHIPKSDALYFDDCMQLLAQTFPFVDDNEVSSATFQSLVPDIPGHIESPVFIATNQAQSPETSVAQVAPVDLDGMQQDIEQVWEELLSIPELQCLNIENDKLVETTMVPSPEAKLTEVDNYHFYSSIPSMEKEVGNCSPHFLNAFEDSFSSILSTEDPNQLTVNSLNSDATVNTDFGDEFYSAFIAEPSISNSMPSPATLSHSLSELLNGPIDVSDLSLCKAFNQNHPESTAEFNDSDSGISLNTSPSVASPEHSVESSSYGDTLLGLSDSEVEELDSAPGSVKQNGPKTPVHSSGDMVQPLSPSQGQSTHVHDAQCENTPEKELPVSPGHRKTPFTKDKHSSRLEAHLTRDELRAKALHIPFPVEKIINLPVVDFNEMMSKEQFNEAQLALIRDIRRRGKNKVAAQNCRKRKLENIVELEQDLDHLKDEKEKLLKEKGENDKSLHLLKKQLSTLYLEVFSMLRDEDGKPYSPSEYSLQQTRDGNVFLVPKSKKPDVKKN
Regarding `O=c1ccc2cc3c4c(c2o1)CCCN4CCC3`, the “activity change, negative = inhibition” value is -45.4%.

Consider `CC(C)C1OC2(C)OC(=N)C1(C#N)C(C#N)(C#N)C2c1ccccc1` (stereo not drawn), for which the “activity change, negative = inhibition” value was -7.88%.

`Cc1cc(NC(=O)CSc2nnc(-c3ccncc3)n2C)n(-c2ccccc2)n1`: the “activity change, negative = inhibition” value was -2.6%.

On to `COc1cc(Cl)c(C)cc1NCC(=O)Nc1cccc(S(=O)(=O)N2CCCC2)c1`, for which the “activity change, negative = inhibition” value is -4.11%.

`C=CCOc1ccc(C=NNc2ccc(S(=O)(=O)Nc3ccccc3C(=O)O)cc2[N+](=O)[O-])cc1OC`: the “activity change, negative = inhibition” value is -0.849%.

On to `O=[N+]([O-])c1ccc(S(=O)(=O)c2ccccc2)nc1`, for which the “activity change, negative = inhibition” value was -12.1%.

For `COc1ccc(C2c3ccc(O)cc3Oc3ncn(CCCO)c(=N)c32)cc1OC` (stereo not drawn), the “activity change, negative = inhibition” value was -8.41%.

Regarding `Cc1nc(-c2ccc(S(=O)(=O)N3CCCN(CCc4ccccc4)CC3)s2)cs1`, the “activity change, negative = inhibition” value is -12.4%.

On to `O=S(=O)(Nc1ncccn1)c1ccc(NC(=S)NCc2cccnc2)cc1`, for which the “activity change, negative = inhibition” value was -14.6%.

Consider `COc1ccccc1NC(=O)C(C)OC(=O)C1COc2ccccc2O1` (stereo not drawn), for which the “activity change, negative = inhibition” value was -9.11%.

With `O=C1C=CC(=O)c2c(O)c(N3CCN(CCOCCO)CC3)c(Br)c(O)c21`, the “activity change, negative = inhibition” value is -12.2%.

On to `Cc1cc[n+](-c2[nH]c(=O)sc2/C=N/NC([S-])=Nc2ccccc2)cc1`, for which the “activity change, negative = inhibition” value was 39%.

As for `CC[C@H](C)[C@H](NC(=O)OCc1ccccc1)C(=O)OCC(=O)N1CCN(c2ccc(F)cc2)CC1`, the “activity change, negative = inhibition” value was -5.51%.

Consider `CC(C)(C)c1ccccc1NC(=O)NC1CCN(Cc2c(F)cccc2Cl)CC1`, for which the “activity change, negative = inhibition” value is -6.22%.

For `COC(=O)c1cc(C)nc2c1c(C)nn2-c1ccccc1`, the “activity change, negative = inhibition” value is -5.13%.

As to `CCCCN(C(=O)CC1CCCCC1)c1c(N)n(CC(C)C)c(=O)[nH]c1=O`, the “activity change, negative = inhibition” value is -8.63%.

As to `CC1(C)CC(=O)C(N=Nc2c(F)cccc2F)=C(O)C1`, the “activity change, negative = inhibition” value was 1.16%.

As to `O=c1[nH]c(=S)[nH]c2c1C(c1ccc(Br)cc1)c1c([nH]c(=S)[nH]c1=O)O2`, the “activity change, negative = inhibition” value was -2.56%.

Turning to `CCCCN1C(=O)/C(=C2/Sc3ccccc3N2C)S/C1=N\c1ncn[nH]1`, the “activity change, negative = inhibition” value is 55.7%.

`CCOC(=O)c1c(C)oc2c1c(C=NCCO)c(O)c1ccccc12`: the “activity change, negative = inhibition” value was -7.78%.

`COC(=O)c1cc(N2CCN(C)CC2)nc2ccccc12`: the “activity change, negative = inhibition” value is -11.7%.

With `COc1ccc(NC(=S)N2CCN(Cc3ccc(C)cc3)CC2)cc1`, the “activity change, negative = inhibition” value was 1.39%.

Consider `COc1ccc(C2=CC(c3ccco3)n3ncnc3N2)cc1` (stereo not drawn), for which the “activity change, negative = inhibition” value is -16.9%.

Consider `CCCN(CCC)C(=O)C1c2ccccc2Oc2ccccc21`, for which the “activity change, negative = inhibition” value was 8.47%.

Turning to `N=c1c(C(=O)NC2CCCC2)cc2c(=O)n3ccccc3nc2n1Cc1ccccc1`, the “activity change, negative = inhibition” value was -5.93%.

Take `O=C(/C=C/c1ccccc1Cl)NCCCn1ccnc1`: the “activity change, negative = inhibition” value was -9.01%.

For `Cn1nc(C(=O)NNC(=O)Cc2ccc(S(=O)(=O)N3CCOCC3)s2)c2ccccc2c1=O`, the “activity change, negative = inhibition” value was 0.832%.

`CCOc1ccc2noc3c2c1C(=O)c1ccccc1-3`: the “activity change, negative = inhibition” value is -195%.

Turning to `C=CCn1c(=O)/c(=C/c2ccsc2)s/c1=C(\C#N)C(=O)NCCN1CCOCC1`, the “activity change, negative = inhibition” value was -7.84%.

In the case of `Cn1ccnc1Sc1cc(NCCCO)c([N+](=O)[O-])c2nonc12`, the “activity change, negative = inhibition” value was -5.23%.

Regarding `O=C(C1=NN(c2ccccc2)C2C(=O)N(c3ccccc3)C(=O)C12)c1ccccc1` (stereo not drawn), the “activity change, negative = inhibition” value is 13%.

Turning to `CCCc1nc2oc3cc(OC)ccc3c(=O)c2c(=O)n1Cc1ccco1`, the “activity change, negative = inhibition” value was -1.14%.

In the case of `Cc1cccc(NC(=O)CCN2CCCCC2)c1`, the “activity change, negative = inhibition” value is 0.772%.

Regarding `O=C1NC(c2cc(Cl)cc([N+](=O)[O-])c2O)Nc2ccccc21` (stereo not drawn), the “activity change, negative = inhibition” value is -16.2%.

In the case of `CCC1OC23CCCCC2C(C#N)(C(=N)O3)C1(C#N)C#N` (stereo not drawn), the “activity change, negative = inhibition” value is 1.01%.

Regarding `CCC(CNc1cc(OC)cc2cccnc12)NC1CCCCC1` (stereo not drawn), the “activity change, negative = inhibition” value is -15.9%.

For `CCN1/C(=C\c2ccc3ccccc3[n+]2CC)Sc2cc(C)ccc21`, the “activity change, negative = inhibition” value is 37%.

As for `CNS(=O)(=O)c1ccc2c3c(cccc13)C(=O)N2C`, the “activity change, negative = inhibition” value is -7.61%.
